# Results filed as inconclusive are left out. Active and inactive are the calls of the source. Calls follow the shape of the full dose curve.
# Target: Acetylcholinesterase (Homo sapiens) (UniProt P22303)
# Assay: Acetylcholinesterase (AChE) small molecule antagonists: colormetric cell-based qHTS assay (AID 1347395); also: nearly all actives have a fitted effect of over 30% in size
# Conditions: SH-SY5Y cells AChE activity, colorimetric (Ellman); series mostly up to 115 µM; activity, negative = inhibition: at the top concentration
# How it was run: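 SH-SY5Y cells, plated overnight at 37 C, were exposed to compounds for 30 min at 37 C and 5% CO2. Acetylthiocholine plus DTNB was then added, and thiocholine from endogenous AChE was quantified colorimetrically after 90 min at 37 C.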
# % is scaled to controls: 0 for no effect and ±100 for the full control effect; potency is read from the fitted curve at half-maximal effect.
# Chain of Acetylcholinesterase (Homo sapiens) (P22303 whole entry, looked up): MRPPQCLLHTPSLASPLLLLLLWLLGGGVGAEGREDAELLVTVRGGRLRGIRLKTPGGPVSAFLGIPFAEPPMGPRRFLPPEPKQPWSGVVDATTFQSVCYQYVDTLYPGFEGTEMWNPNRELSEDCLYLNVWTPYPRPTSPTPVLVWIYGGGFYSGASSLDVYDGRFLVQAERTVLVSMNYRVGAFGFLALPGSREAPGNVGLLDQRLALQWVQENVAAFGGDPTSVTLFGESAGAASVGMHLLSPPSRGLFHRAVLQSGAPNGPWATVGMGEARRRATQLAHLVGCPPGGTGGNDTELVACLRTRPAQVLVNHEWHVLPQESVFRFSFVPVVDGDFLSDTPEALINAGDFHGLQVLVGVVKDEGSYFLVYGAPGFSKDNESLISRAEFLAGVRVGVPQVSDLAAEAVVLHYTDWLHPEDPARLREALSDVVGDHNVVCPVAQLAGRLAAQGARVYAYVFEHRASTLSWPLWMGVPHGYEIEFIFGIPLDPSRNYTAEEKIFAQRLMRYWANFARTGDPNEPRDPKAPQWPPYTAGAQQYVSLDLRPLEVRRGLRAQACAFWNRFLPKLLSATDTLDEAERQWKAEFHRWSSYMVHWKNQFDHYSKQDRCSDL
SMILES,Potency,"activity, negative = inhibition"
C[Si](O[Si](C)(C)C)O[Si](C)(C)C,inactive,–
O=C(Nc1cccc(C(F)(F)F)c1)c1cc(Br)cc(Br)c1O,–,10.6% (inactive)
OC(CCl)CCl,inactive,–
C=CC(=O)CC,–,3.75% (inactive)
CCN(CC)c1ccc(C=O)c(O)c1,39.9 µM (active),–
CCC(C(=O)NC(=O)NC(C)=O)c1ccccc1 (stereo not given),–,-0.0076% [at 52.9 µM] (inactive)
CCCc1cc(=O)[nH]c(=S)[nH]1,inactive,–
c1ccc2[nH]c(-c3cscn3)nc2c1,inactive,–
O=C1c2ccccc2C(=O)c2c(O)ccc(O)c21,–,-0.836% (inactive)
O=S(=O)(O)c1cc(Cl)c(Cl)cc1Cl,–,-1.71% (inactive)
N[C@@H](Cc1cc(I)c(Oc2cc(I)c(O)c(I)c2)c(I)c1)C(=O)O,inactive,–
CNC(=O)c1ccccc1,–,1.53% (inactive)
C[C@@H]1[C@H](O)[C@@H](C)/C=C/C=C\C=C\C=C\C=C\C=C\C=C\[C@H](O[C@@H]2O[C@H](C)[C@@H](O)[C@H](N)[C@@H]2O)C[C@@H]2O[C@](O)(C[C@@H](O)C[C@@H](O)[C@H](O)CC[C@@H](O)C[C@@H](O)CC(=O)O[C@H]1C)C[C@H](O)[C@H]2C(=O)O (stereo in doubt),–,4.98% (inactive)
OCCc1ccccn1,–,-2.32% (inactive)
CCCCCCCCCCCSCC(=O)O,–,-5.93% (inactive)
COc1cc(NC(=O)CC(C)=O)c(OC)cc1Cl,inactive,–
CCCCCCCCC/C=C/CC1CC(=O)OC1=O (stereo not given),inactive,–
CC(=O)Oc1ccc(C)cc1,inactive,–
C=CCOc1cc(Cl)ccc1C(=O)NCCN(CC)CC,–,-6.22% [at 52.9 µM] (inactive)
CC(=O)OCc1ccco1,inactive,–

SMILES,Potency,"activity, negative = inhibition"
O=C(Oc1ccccc1)c1ccccc1O,inactive,–
CCCC(C)CO (stereo not given),–,-0.12% (inactive)
O=C(NCN1CCOCC1)c1cnccn1,–,3.53% [at 52.9 µM] (inactive)
COCCC(=O)OC,–,-1.01% (inactive)
O=c1c(O)c(-c2ccc(O)c(O)c2)oc2cc(O)cc(O)c12,inactive,–
Cc1nc2ccccc2c(=O)o1,–,1.26% (inactive)
O=C(/C=C/c1ccc([N+](=O)[O-])cc1)c1ccccc1,–,-2.68% (inactive)
CC1=CCC(O)(C(C)C)CC1 (stereo not given),–,-0.526% (inactive)
C[Si](C)O[Si](C)C,–,-0.402% (inactive)
C1CSCCS1,–,0.511% (inactive)
CC(=O)NCc1c(I)c(NC(C)=O)c(I)c(C(=O)O)c1I,–,4.24% [at 52.9 µM] (inactive)
CN(C)C(=O)NC1(c2ccccc2)CCN(CCC[C@]2(c3ccc(Cl)c(Cl)c3)CCCN(C(=O)c3ccccc3)C2)CC1,–,-4.11% [at 23.6 µM] (inactive)
CC(C)(C)C(=O)OCOC(=O)[C@@H]1N2C(=O)[C@@H](NC(=O)[C@H](N)c3ccccc3)[C@H]2SC1(C)C,–,-0.0881% [at 52.9 µM] (inactive)
C(=C/c1ccccc1)/c1ccccc1,–,3.63% (inactive)
CC(C)c1cccc(C(C)C)c1N,–,0.121% (inactive)
CC(C)CC(=O)OCc1ccccc1,–,0.505% (inactive)
CNC(=O)N(c1ccccc1)c1ccccc1,–,-0.293% (inactive)
O=C(O)c1ccc([N+](=O)[O-])cc1,inactive,–
c1ccc2c(c1)[nH]c1ccccc12,inactive,–
CCCC/C=C\CCCCCCCCCC=O,–,1.03% (inactive)
